Unmarked numbers belong to inactive results. Activity calls are given as the source filed them. Calls follow the shape of the full dose curve.
Potency is read from the fitted curve at half-maximal effect.

One assay is described as follows: qHTS drug screen for cell cycle checkpoint inhibitors in PARPi-resistant BRCA-mutant ovarian cancer cell lines. (AID 1963452). As to conditions: PEO1/OlaR viability, CellTiter-Glo luminescence, 96 h. In short, it runs like this: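 PEO1, PEO4 and PEO1/OlaR ovarian cancer cells, 600 per well, exposed 96 h at 37C to a dilution series. Viability read by CellTiter-Glo luminescence, normalized to DMSO and empty wells; activity summarized as Z-AUC.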
(Quantitative high-throughput screening tests each substance at several concentrations.)
As to `COc1ccc(-c2ccc3ncc4c(c3c2)n(-c2ccc(N3CCNCC3)c(C(F)(F)F)c2)c(=O)n4C)cn1`, the Potency was 123 nM (active). The same measure, in the same setting: the value for `Cc1ccc(C(=O)N(CCCN)[C@@H](c2oc3cc(Cl)ccc3c(=O)c2Cc2ccccc2)C(C)C)cc1` was 8710 nM (active).

With `Cc1ccc(C(=O)N(CCCN)[C@@H](c2nc3cc(Cl)ccc3c(=O)n2Cc2ccccc2)C(C)C)cc1`, the Potency is 9.8 nM (active). For `CCC[C@H](Nc1nc(-c2ccc(NC(=O)NCC)c(OC)c2)ncc1C)c1cccnc1`, the Potency is 8.7 nM (active).

The assay is the same for the next values; noted with them: PEO1/OlaR viability, CellTiter-Glo luminescence, 96 h; stronger effect = lower value.
Turning to `CC[C@H](C=C[C@@H](C)[C@H]1CC[C@H]2[C@@H]3CC=C4C[C@@H](O)CC[C@]4(C)[C@@H]3CC[C@]12C)C(C)C`, the Z-AUC was 0.764. Still for that read-out and setting: next, `CC(NCCc1ccc(O)cc1)C(O)c1ccc(O)cc1` (configuration not stated): -0.504.

Turning to `Clc1ccc(COC(Cn2ccnc2)c2ccc(Cl)cc2Cl)c(Cl)c1` (configuration not stated), the Z-AUC was -0.245. Same read-out and setting: next, `CCCCC[C@H](O)C=C[C@H]1[C@H](O)CC(=O)[C@H]1CC=CCCCC(=O)O`: 1.09; `C=C1c2cccc(O)c2C(O)=C2C(=O)[C@@]3(O)C(O)=C(C(N)=O)C(=O)[C@@H](N(C)C)[C@@H]3[C@@H](O)[C@H]12`: -0.114; `O=C1NC(=O)C(c2cnc3ccccn23)=C1c1cn2c3c(cccc13)CN(C(=O)N1CCOCC1)CC2`: -1.3. On to `Nc1ccc(-c2ccc3ncc4ccc(=O)n(-c5cccc(C(F)(F)F)c5)c4c3c2)cn1`, for which the Z-AUC was -1.37. As to `CCCCC(F)(F)[C@@]1(O)CC[C@H]2[C@H](CC(=O)[C@@H]2CCCCCCC(=O)O)O1`, the Z-AUC was -0.514.

Source of the values: PubChem BioAssay (NCATS).
